Consider 65 compounds from PubChem BioAssay AID1851 (National Center for Advancing Translational Sciences (NCATS), 2009).

SMILES strings stand for the structures. Screen size: about 16,000 compounds; about 5,700 (36%) were called active. Another 24% or so got no clear call; they are omitted. The list shows a part of the results. A number with no mark means an inactive call. Calls come from the whole dose curve; as a rule, active = well fitted curve in the direction sought with a large enough effect; inconclusive = small, poorly fitted or top-dose-only effect, or effect the other way; inactive = no such curve, though single readings can be large or run the other way.

A word on the AC50: it is the concentration at which the activity in the assay is half-maximal.
% is set by controls: 0 for no effect and ±100 for the full control effect.

For this assay, the target named is Cytochrome P450 1A2 (Homo sapiens) (UniProt P05177). The experiment in a line: Cytochrome panel assay with activity outcomes. The settings on record: recombinant CYP, pro-luciferin dealkylation, luminescence, p450-cyp1a2; series mostly up to 57.1 µM.
Sequence of Cytochrome P450 1A2 (Homo sapiens) (P05177 whole entry, looked up): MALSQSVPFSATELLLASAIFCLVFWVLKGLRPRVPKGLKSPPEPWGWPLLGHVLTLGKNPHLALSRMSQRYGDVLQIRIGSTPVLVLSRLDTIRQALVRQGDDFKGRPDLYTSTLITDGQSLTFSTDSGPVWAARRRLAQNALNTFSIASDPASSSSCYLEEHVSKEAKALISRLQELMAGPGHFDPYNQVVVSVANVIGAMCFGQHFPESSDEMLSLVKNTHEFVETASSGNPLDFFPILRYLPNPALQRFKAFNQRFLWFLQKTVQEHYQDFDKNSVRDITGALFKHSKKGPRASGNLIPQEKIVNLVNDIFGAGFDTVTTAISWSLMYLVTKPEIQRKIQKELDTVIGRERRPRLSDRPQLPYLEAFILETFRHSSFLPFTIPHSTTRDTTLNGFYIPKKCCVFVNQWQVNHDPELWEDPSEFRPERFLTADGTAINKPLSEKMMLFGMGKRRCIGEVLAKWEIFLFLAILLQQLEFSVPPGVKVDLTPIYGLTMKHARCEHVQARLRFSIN
Regarding `Cc1nc(SCC(=O)Nc2ccc(N3CCOCC3)cc2)nc(C)c1C`, the AC50 result is “inactive”.

For `Cc1cnc(CNc2ncnc3ccc(-c4cccc(C#N)c4)cc23)cn1`, the AC50 is 0.398 µM (active).

Regarding `Cc1sc(NC(=O)C2CCCCC2)c(C#N)c1-c1ccccc1`, the half-maximal activity concentration (AC50) was 5.01 µM (active).

Consider `CC12CCC(C(=O)Nc3ccccc3Br)(C/C1=N\O)C2(C)C` (stereo not given), for which the AC50 result was “inactive”.

With `CC(=O)COc1ccc2c(C)c(C)c(=O)oc2c1`, the AC50 is 1 µM (active).

For the compound `CC(C)Sc1cc(N2CCCC2)nc(-c2ccc(F)cc2)n1`, the AC50 was 0.631 µM (active).

Consider `CCCCCn1c(=O)c(C(=O)c2ccccc2)nc2ccccc21`, for which the concentration at half-maximal activity (AC50) was 0.708 µM (active).

Take `CCn1c(SCC(=O)Nc2ccc3c(c2)OCCO3)nc2c(c1=O)SC(C)C2` (stereo not given): the concentration at half-maximal activity (AC50) is 12.6 µM (active).

Consider `Cc1ccc(C(CC(N)=O)c2ccco2)cc1` (stereo not given), for which the AC50 result was “inactive”.

For `O=C(O)CCc1c2ccc(=O)c(O)c-2oc2c(O)c(O)ccc12`, the activity, negative = inhibition is -3.96% [at 2.29 µM].

`C[C@H](CO)NC(=O)[C@@H]1C[C@H]1[C@@H](NP(=O)(c1ccccc1)c1ccccc1)c1ccccc1`: the AC50 result was “inactive”.

As for `C=CCNC(=O)c1csc(-c2ccccc2)n1`, the AC50 was 0.631 µM (active).

For `C[C@@](N)(Cc1ccc(O)cc1)C(=O)O`, the AC50 entry was “inactive”.

Consider `Nc1[nH]nc2nc3ccccc3nc12`, for which the AC50 was 0.316 µM (active).

As to `CCCS(=O)(=O)N1CCCC(C(=O)NCC2CCCO2)C1` (stereo not given), the AC50 result is “inactive”.

For the compound `CCOC(=O)c1cc(-c2ccccc2)sc1NC(=O)c1ccc(OC)cc1`, the concentration at half-maximal activity (AC50) is 8.91 µM (active).

Turning to `COc1cccc(Cn2c(=O)c(-c3ccc(Cl)cc3)nc3cnc(N4CCN(C)CC4)nc32)c1`, the AC50 result was “inactive”.

As to `CCN1C(=O)[C@@H]2[C@H]3C(=CC[C@@H]2C1=O)C1(OCCCO1)[C@H]1O[C@@H]1[C@H]3O`, the activity, negative = inhibition is -2.44% [at 11.4 µM].

Turning to `Clc1ccc(SCc2cc(-c3ccccc3)no2)cc1`, the concentration at half-maximal activity (AC50) was 6.31 µM (active).

As for `COc1ccccc1CNc1nc(-c2c(C)noc2C)nc2ccccc12`, the AC50 was 0.631 µM (active).

Regarding `CCCNC(=O)OC[C@@H]1O[C@H](CCON=C(C)C)C=C[C@@H]1Oc1ccc(OC)cc1`, the activity, negative = inhibition is -2.59% [at 11.4 µM].

As to `O=C(CCCCC(=O)Nc1c(I)cc(I)c(C(=O)O)c1I)Nc1c(I)cc(I)c(C(=O)O)c1I`, the activity, negative = inhibition is -8.15% [at 25.6 µM].

Turning to `O=C(O)c1ccc(CNCc2ccccc2)cc1`, the activity, negative = inhibition was -10.8% [at 11.4 µM].

Regarding `COc1cccc(Nc2ncc3nc(C)c(=O)n(CCc4ccccc4)c3n2)c1`, the concentration at half-maximal activity (AC50) is 5.01 µM (active).

Regarding `O=C(O)C1CCN(c2ncccn2)CC1`, the AC50 result was “inactive”.

For the compound `Cc1c(Cl)cccc1NC(=O)CC1NCCNC1=O` (stereo not given), the AC50 entry is “inactive”.

On to `CCOc1ccc(-n2c(=O)[nH]cc(C(=O)N3CCCc4ccccc43)c2=O)cc1`, for which the AC50 entry is “inactive”.

For `NC(=O)/C(=N\OC(=O)c1ccco1)c1nc(-c2ccc(Br)cc2)cs1`, the half-maximal activity concentration (AC50) is 0.447 µM (active).

For `CNc1ncnc2ccc(-c3cccc(NS(C)(=O)=O)c3)cc12`, the concentration at half-maximal activity (AC50) is 0.316 µM (active).

For the compound `Cc1cnc(CNc2ncncc2-c2ccccc2C#N)cn1`, the concentration at half-maximal activity (AC50) is 0.251 µM (active).

For the compound `O=C(NCCc1ccc(O)cc1)c1ccc(Cl)cc1`, the AC50 is 14.1 µM (active).

As to `Cc1nnc(NC(=O)c2oc3c(ccc4ccccc43)c2C)s1`, the AC50 is 0.2 µM (active).

With `COc1ccc(C(=O)NCC(c2ccc(F)cc2)N2CCOCC2)cc1S(=O)(=O)N1CCCC1` (stereo not given), the AC50 is 10 µM (active).

As for `Clc1cccc(Cl)c1NC1=NCCN1`, the AC50 result was “inactive”.

For `CN1CCN(c2ncc3nc(-c4cccs4)c(=O)n(Cc4cccs4)c3n2)CC1`, the half-maximal activity concentration (AC50) is 15.8 µM (active).

In the case of `O=C1C=C(NCCc2cc(Br)c(O)c(Br)c2)C(=O)c2ncccc21`, the AC50 was 3.16 µM (active).

For the compound `CCCC(=O)NCCc1c2n(c3ccc(OC)cc13)Cc1ccccc1-2`, the AC50 is 2.51 µM (active).

Consider `O=Nc1c(O)n(Cc2ccc(Cl)cc2)c2ccccc12`, for which the half-maximal activity concentration (AC50) was 14.1 µM (active).

Regarding `COc1ccc(C=O)cc1COc1ccc(C)cc1[N+](=O)[O-]`, the half-maximal activity concentration (AC50) was 1.12 µM (active).

As for `Cc1ccccc1S(=O)(=O)Oc1ccccc1C(=O)Oc1ccccc1`, the AC50 was 3.55 µM (active).

Consider `Nc1nc(Cl)cc(NCCO)n1`, for which the activity, negative = inhibition was -22.6% [at 11.4 µM].

For the compound `Cc1nc2cnc(Oc3cccc(Cl)c3)nc2n(CCC#N)c1=O`, the concentration at half-maximal activity (AC50) was 15.8 µM (active).

As for `CCOC(=O)N1CCN(C(=O)c2ccc(NC(C)=O)cc2)CC1`, the AC50 result was “inactive”.

As for `CCOc1ccc(S(=O)(=O)NCc2ccc(F)cc2)c2cccnc12`, the AC50 result was “inactive”.

`CC(=O)Nc1ccc(NCN2C(=O)C3C4CCC(C4)C3C2=O)cc1` (stereo not given): the AC50 result is “inactive”.

In the case of `CNc1cc(-c2ccccc2C)ncn1`, the concentration at half-maximal activity (AC50) was 10 µM (active).

As to `O=CN[C@@H](Cc1cnc[nH]1)C(=O)O`, the activity, negative = inhibition is -8.82% [at 11.4 µM].

Turning to `CC(=O)N[C@@H](CC(=O)O)C(=O)O`, the AC50 entry was “inactive”.

For `COc1cccc(C2=NOC(C(=O)NCc3ccccn3)C2)c1` (stereo not given), the AC50 entry is “inactive”.

As to `CC(=O)N1c2ccc(S(=O)(=O)CCC(=O)O)cc2CC1C` (stereo not given), the AC50 entry was “inactive”.

As to `CCC(CC)C(=O)Nc1cccc(C(=O)Nc2ccc(OC)cc2[N+](=O)[O-])c1`, the AC50 result is “inactive”.

Take `CN(C)CCNC(=S)Nc1cccc(Cl)c1`: the AC50 entry is “inactive”.

In the case of `CN(C)c1ccc(-c2ccc3ncnc(N(C)C)c3c2)cc1`, the AC50 is 0.158 µM (active).

With `O=C(O)CC(c1ccccc1)n1cnnn1` (stereo not given), the AC50 entry is “inactive”.

Consider `CCC1C(=O)N=C(SCC(=O)Nc2ccc(C(=O)OC)cc2)NC1=O` (stereo not given), for which the half-maximal activity concentration (AC50) is 15.8 µM (active).

As to `Oc1ccccc1CNCc1ccccc1O`, the activity, negative = inhibition was -17.8% [at 11.4 µM].

On to `Cc1cc(C)nc(Nc2n[nH]c(COc3cccc4ccccc34)n2)n1`, for which the concentration at half-maximal activity (AC50) is 15.8 µM (active).

As for `CN(Cc1ccco1)C(=O)C1CCC(=O)N1Cc1ccc(F)cc1` (stereo not given), the AC50 entry was “inactive”.

As for `COc1cccc(-c2cc(C(F)(F)F)nc(N3CCN(c4ccccc4)CC3)n2)c1`, the AC50 was 12.6 µM (active).

Regarding `COc1ccc(OCCn2c(C)c(/C=N/n3cnnc3)c3ccccc32)cc1`, the AC50 was 0.398 µM (active).

For the compound `C/C(CC(=O)NCc1ccco1)=N\NC(=O)Cc1ccccc1`, the AC50 entry is “inactive”.

Turning to `COc1cccc([C@H]2Oc3ccc(OC)cc3/C(=N\OC[C@@H](O)[C@@H]3O[C@@H]4OC(C)(C)O[C@@H]4[C@H]3O)[C@@H]2O)c1`, the activity, negative = inhibition was -8.99% [at 11.4 µM].

With `O=c1cnc2cnc(Nc3ccccc3)nc2n1Cc1ccc(F)cc1`, the concentration at half-maximal activity (AC50) is 1 µM (active).

Consider `CN(C)c1ccc(-c2ccc3ncnc(-n4ccnc4)c3c2)cc1`, for which the AC50 is 0.316 µM (active).

Turning to `CCc1ccc2[nH]c(O)c(N=Nc3nc(-c4ccccc4)cs3)c2c1`, the AC50 was 10 µM (active).
